The record followed here is PubChem BioAssay AID1986 (Sanford-Burnham Center for Chemical Genomics, 2009).

The nature of this test: cell-free HIV fusion peptide-binding blockers – biochemical, uHTS, fluorescence dequenching, primary screen (AID 1986). The settings on record: 30 min, stronger effect = higher value.
Where [1] appears, read: measured here: repeat confirmation average inhibition, at 18.6 µM.

Each structure is given as a SMILES string. Values joined by “and” are separate entries in the source; they are usually repeats but may differ in a detail not shown here. Equal values may be shown once. Among all 290,000 compounds or so, about 890 (0.31%) were called active. Cut-off read from the data, not from the text of the source: active = inhibition mostly above about 52% (no sharp cut-off); inactive = mostly below about 76%. For the sample, actives were picked, then their nearest neighbours and some compounds at random.

For orientation: inhibition means the drop in the measured response relative to a control, in per cent. Regarding `COc1ccccc1NC(=O)CSc1nnc(Cn2c(=O)sc3ccccc32)n1C`, the inhibition (at 20 µM) was 0.2% (inactive).
Consider `COc1ccc(C(=O)Nc2cccc(/C=C(\CCC(=O)O)c3nc4ccccc4s3)c2)cc1`, for which the inhibition (at 20 µM) is 59.2% (active).
With `Cc1ccccc1C(=O)NC1CCN(CC(=O)Nc2nccs2)CC1`, for the setting “at 20 µM”, the inhibition is 2.2% (inactive).
As for `O=C(Nc1nc(-c2ccco2)c(-c2ccco2)s1)C1CC(=O)N(c2ccc3c(c2)OCCO3)C1` (stereo unspecified), the inhibition (at 20 µM) is 59.5% (active).
Take `Cn1nc(CC(=O)Nc2cccnc2N2CCOCC2)c2ccccc2c1=O`: for the setting “at 20 µM”, the inhibition is 0.1% (inactive).
Consider `COc1ccc(C(=O)NC2CCCCCC2)cc1OC1CCN(C(C)=O)CC1`, for which, for the setting “at 20 µM”, the inhibition was 0% (inactive).
Same read-out and setting: the value for `COc1cc(C(=O)NS(=O)(=O)c2ccccc2C)ccc1Cc1cn(C)c2ccc(NC(=O)OC3CCCC3)cc12` was 55.9% (active); that for `CC1=NN(c2nc(-c3ccc(Cl)cc3)cs2)C(=O)C1` was -1.9% (inactive).
Still for that read-out and setting: in the case of `CCOC(=O)C1CCN(C(=O)COc2ccc(S(=O)(=O)NC(C)C)cc2Cl)CC1` it was -0.9% (inactive); in that of `O=C(N=c1ccn(-c2nc3ccccc3nc2NS(=O)(=O)c2ccccc2)cc1)c1ccccc1Cl`, 24.6% (inactive); in that of `O=C(O)c1c2c(nc3ccccc13)/C(=C/c1ccc(O)cc1)CC2`, 77.1% (active).
Take `O=C(COC(=O)c1ccc(S(=O)(=O)N2CCOCC2)cc1)NC1CCCC1`: the inhibition (at 20 µM) is 0.3% (inactive).
As for `Cn1cc(CN2CCN(CC(C)(C)C)C(CCO)C2)c2ccccc21` (stereo unspecified), under “at 20 µM”, the inhibition is 2.5% (inactive).
Take `COc1ccc(CC(=O)Nc2cc(C)c3c(=O)oc4ccccc4c3n2)cc1`: where the note is “at 20 µM”, the inhibition was -0.2% (inactive).
Turning to `CC1=C(C(=O)Nc2ccccn2)C(c2ccccc2)n2ncnc2N1` (stereo unspecified), the inhibition (at 20 µM) was -2.7% (inactive).
On the same count and under the same terms, the value for `COC(=O)c1nn(-c2ccccc2)c(Sc2ccc(OC)cc2)c1/C=N/O` was 2.7% (inactive); that for `O=C(NCc1ccc2c(c1)OCO2)c1ccc(CSCc2ccccc2Cl)o1` was 0.4% (inactive).
Consider `COc1ccc(/C=C2\SC(=Nc3ccccc3OC)NC2=O)cc1`, for which the inhibition (at 20 µM) is 7.1% (inactive).
`O=C(Nc1nnc(C2CC2)s1)C1COc2ccccc2O1` (stereo unspecified): under “at 20 µM”, the inhibition was -2.5% (inactive).
Turning to `Oc1c(Cl)cc(Cl)cc1C=Nc1ccc(N2CCOCC2)cc1`, the inhibition (at 20 µM) is 1.6% (inactive).
As to `CC1=C(C(=O)Nc2ccc(C(=O)NC(C)c3ccccc3)cc2)SCCO1` (stereo unspecified), under “at 20 µM”, the inhibition is 2.3% (inactive).
Turning to `COc1ccc(CN2C(=O)/C(=C/c3ccc(-c4ccc(Cl)c(C(=O)O)c4)o3)SC2=S)cc1`, the inhibition (at 20 µM) is 139% (inactive).
As for `Cc1cccc(C)c1OCc1cc(C(=O)NCc2ccc(Cl)s2)no1`, the inhibition (at 20 µM) is 0.7% (inactive).
With `COc1ccc2c(c1OC)C[N+]1([O-])CCc3cc4c(cc3C1C2)OCO4` (stereo unspecified), the inhibition (at 20 µM) was -1.5% (inactive).
Turning to `N#Cc1cccn1-c1nccs1`, the inhibition (at 20 µM) is -0.8% (inactive).
Turning to `CCS(=O)(=O)C1=NN2C(=N)/C(=C\c3ccc(SCc4ccco4)o3)C(=O)N=C2S1`, where the note is “at 20 µM”, the inhibition was 72.8% (active).
Turning to `COc1ccc(-c2cc(CCCC(=O)N3CCN(c4ccc(OC)cc4)CC3)no2)cc1`, the inhibition (at 20 µM) was -1.3% (inactive).
As to `CCOC(=O)c1nc2sc3c(c2c(=O)[nH]1)CCCC3`, where the note is “at 20 µM”, the inhibition is 0.4% (inactive) and 2.4% (inactive).
The same measure, in the same setting: the value for `Cc1ccc2c(CN3C(=O)NC(C)(c4ccc5c(c4)OCO5)C3=O)cc(=O)oc2c1` (stereo unspecified) was 3.8% (inactive).
`Cc1cccc2c(N=Nc3ccccc3)c(O)[nH]c12`: the inhibition is 52.7% (active) (at 20 µM) and 60.4% under setting [1].
With `Cc1ccc(-c2c(C#N)c(N)n(-c3ccccc3)c(=O)c2C#N)cc1`, the inhibition (at 20 µM) was -0.6% (inactive).
`CN(C)[C@@H]1C(=O)C(C(N)=O)=C(O)[C@@]2(O)C(=O)C3=C(O)c4c(O)ccc(Cl)c4[C@@H](O)[C@H]3C[C@@H]12`: for the setting “at 20 µM”, the inhibition was 58.4% (active).
As to `Cc1cc(C)c2nc(N3CCC(C(=O)NCCCN4CCCC4=O)CC3)sc2c1`, for the setting “at 20 µM”, the inhibition was -0.6% (inactive).
On to `COc1cccc(-c2c(C(=O)N/N=C(\C)COc3ccccc3)nnn2-c2nonc2N)c1`, for which, where the note is “at 20 µM”, the inhibition was -1.6% (inactive).
Consider `CCOC(=O)CC1C(=O)NCCN1c1nc2c(C)cccn2c(=O)c1/C=C1\SC(=S)N(CC(C)C)C1=O` (stereo unspecified), for which the inhibition (at 20 µM) is 117% (active).
Turning to `COc1ccc(Cl)cc1N1C(=O)CN(Cc2cc(OC)c(OC)c(OC)c2)C1=S`, for the setting “at 20 µM”, the inhibition is 1% (inactive).
For the compound `O=C(O)/C=C/C(=O)N(CC1CCCO1)C1CC(=O)N(c2c(Cl)cccc2Cl)C1=O` (stereo unspecified), under “at 20 µM”, the inhibition is 7.8% (inactive).
As to `c1ccc(C2=Nc3c(ccc4ccccc34)C(c3ccncc3)=NN2)cc1`, the inhibition (at 20 µM) was -3% (inactive).
Turning to `C=CCn1c(SC(C)C(=O)NCc2ccc3c(c2)OCO3)nnc1C1CCCCC1` (stereo unspecified), the inhibition (at 20 µM) is -0.3% (inactive).
`Cc1ccc(Nc2c(-c3ccccn3)nc3cc(C)ccn23)cc1`: under “at 20 µM”, the inhibition is 0.3% (inactive).
As for `O=C1/C(=C/c2ccc(N3CCCC3)cc2)NC(=S)N1C1CC1`, the inhibition is 65.9% (active) (at 20 µM) and 83.2% under setting [1].
Turning to `Clc1ccccc1Cn1c(/C=C/c2ccco2)nc2ccccc21`, the inhibition reads like this: (at 20 µM) 54.5% (inactive); under setting [1], 0.3%.
Take `O=[N+]([O-])c1cc(/C=N\Nc2nccs2)ccc1O`: where the note is “at 20 µM”, the inhibition is 71.1% (active).
The same measure, in the same setting: in the case of `O=c1/c(=C\c2cccnc2)sc2nc3ccccc3n12` it was -0.5% (inactive); in that of `CCOc1ccc(-c2nn(-c3ccccc3)cc2/C=C2\SC(=S)N(Cc3ccco3)C2=O)cc1`, 17.3% (inactive).
With `COc1ccc(/C=C2\C(=O)NC(=S)N2C(=O)c2ccc(F)cc2)cc1`, the inhibition was 70.6% (active) (at 20 µM) and 59.8% under setting [1].
Turning to `COc1cc(/C=C2\SC(=Nc3ccc(N4CCOCC4)cc3)N(C)C2=O)ccc1OC(C)C(=O)O` (stereo unspecified), where the note is “at 20 µM”, the inhibition is 0.3% (inactive).
Consider `NC1=CC(=O)c2cccc3cccc1c23`, for which the inhibition (at 20 µM) was 64% (active) and the inhibition under setting [1] came out at 63.9%.
For `O=C1N/C(=N\S(=O)(=O)Cc2ccccc2)S/C1=C/c1cccc([N+](=O)[O-])c1`, the inhibition (at 20 µM) is 30.7% (inactive).
As for `COc1cc(C(=O)Nc2nc(-c3cc(C)ccc3C)c(C)s2)ccc1OCC(=O)Nc1ccc(F)cc1`, the inhibition (at 20 µM) was -1% (inactive).
In the case of `COc1ccc(N=C2NC(=O)/C(=C/c3ccco3)S2)cc1`, for the setting “at 20 µM”, the inhibition was 9.7% (inactive).
